The other results are listed elsewhere or left out. Records with an inconclusive call do not appear. Calls of active or inactive are those of the source. The call rests on the fitted dose curve; in most records, active means well fitted inhibition curve with a large enough effect; inconclusive means small, poorly fitted or top-dose-only effect, or another doubt; inactive means no such curve, though single readings can be large or run the other way.
Potency means the concentration at half of the fitted maximal effect.

For the test, the target named is DNA polymerase eta (Homo sapiens) (UniProt Q9Y253). As to the kind of experiment: qHTS for Inhibitors of Polymerase Eta: Confirmatory Assay for Cherry-picked Compounds (AID 720502). The note with it: Pol eta primer extension, TAMRA/BHQ fluorescence, 10 min. The text has this: The Y-family of DNA polymerases, such as the Polymerase Eta (Pol eta), are specifically involved in DNA repair. Pol eta copies undamaged DNA with a lower fidelity than other DNA-directed polymerases. However, it accurately replicates UV-damaged DNA. When thymine dimers are present, this polymerase inserts the complementary nucleotides in the newly synthesized DNA, thereby bypassing the lesion and suppressing the mutagenic effect of UV-induced DNA damage. […] Thus, while Pol eta's (and most likely iota's) normal function is to protect humans against the deleterious consequences of DNA damage, under certain conditions they can have deleterious effects on human health. As a consequence, small molecule inhibitors of Pol eta (identified from a high throughput replication assay) have potential therapeutic applications. A 1536-well format, fluorescence based, high-throughput screen (AID 588591) is developed in collaboration with the National Institute of Child Health & Human Development (NICHD) to screen for inhibitors of the Pol eta enzyme. This screen is used to validate the activity of the selected compounds from the primary assay against the human Pol eta. Inhibition is the desired outcome for this assay. NIH Chemical Genomics Center [NCGC] NIH Molecular Libraries Probe Centers Network [MLPCN] MLPCN Grant: MH090825 Assay Submitter (PI): Roger Woodgate, NICHD
DNA polymerase eta (Homo sapiens), sequence (Q9Y253 whole entry, looked up): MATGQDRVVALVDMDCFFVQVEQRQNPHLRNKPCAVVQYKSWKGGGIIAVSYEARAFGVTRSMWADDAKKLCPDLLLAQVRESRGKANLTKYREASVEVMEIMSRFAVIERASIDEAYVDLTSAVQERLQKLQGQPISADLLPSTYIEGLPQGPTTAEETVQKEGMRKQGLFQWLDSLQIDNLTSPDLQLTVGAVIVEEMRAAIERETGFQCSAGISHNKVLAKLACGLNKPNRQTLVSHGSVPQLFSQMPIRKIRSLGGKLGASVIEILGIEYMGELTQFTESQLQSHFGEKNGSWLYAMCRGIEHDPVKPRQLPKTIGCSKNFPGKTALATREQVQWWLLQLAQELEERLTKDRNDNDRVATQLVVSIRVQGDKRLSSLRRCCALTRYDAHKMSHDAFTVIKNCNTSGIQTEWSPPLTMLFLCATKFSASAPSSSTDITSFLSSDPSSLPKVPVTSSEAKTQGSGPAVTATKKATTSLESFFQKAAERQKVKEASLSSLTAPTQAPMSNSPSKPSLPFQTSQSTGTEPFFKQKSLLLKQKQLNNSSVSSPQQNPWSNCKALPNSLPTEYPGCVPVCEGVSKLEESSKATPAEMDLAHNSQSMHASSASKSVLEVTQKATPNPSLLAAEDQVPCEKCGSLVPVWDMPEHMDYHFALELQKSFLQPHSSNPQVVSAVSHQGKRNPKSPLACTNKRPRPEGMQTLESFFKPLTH
Three microliters of reagents (buffer in column 3 and 4 as negative control while 10 nM Pol eta in columns 1, 2, and 5-48) were dispensed into a 1536-well black solid-bottom plate. Compounds (23 nL) were transferred via Kalypsys pin tool equipped with 1536-pin array. The plates were then incubated for 15 min at room temperature, and 1 uL of substrate was added to start the reaction for a final concentration of 50 nM. The substrate was made by the annealing of unlabeled oligodeoxynucleotide primer (59-[…]-39) and TAMRA-labeled reporter strand (59-[…]-6-TAMRA-39) to oligodeoxynucleotide template labeled with BHQ-2 (59-BHQ-2-[…]-39) described in detail at the Yamanaka et.al. (PLOS, 2012) reference paper. The assay plates were initially read after 0 min and again after 10 min of kinetic reaction using the PerkinElmer Viewlux reader equipped with 525 nm excitation and 598 nm emission filters.
On the technique in general: In qHTS, concentration-response curves come from the screen itself.
Regarding `COCCNC(=O)Nc1ccc2nc(-c3ccco3)c(-c3ccco3)nc2c1`, the Potency is 5.36 µM (active).

Consider `CCOc1cccc2c1N[C@@H](c1ccc(C(=O)O)cc1)[C@H]1CC=C[C@@H]21`, for which the Potency was 7.57 µM (active).

Regarding `Cc1cc(/C=N/Nc2ccc([N+](=O)[O-])cn2)c(C)n1-c1cccc(C(=O)O)c1`, the Potency was 26.9 µM (active).

Consider `O=C1NN(c2ccccc2)C(=O)/C1=C/c1ccc(-c2cccc(C(=O)O)c2)o1`, for which the Potency was 30.1 µM (active).

As to `O=C(COC(=O)CCC(=O)c1cccs1)NCc1ccco1`, the Potency was 75.7 µM (active).

`CCOc1ccccc1/C=c1\sc2nc(-c3ccco3)nn2c1=O`: the Potency is 60.1 µM (active).

Regarding `CCc1ccc2nc3sc(C(=O)Nc4nnc(CC)s4)c(N)c3cc2c1`, the Potency was 60.1 µM (active).

As to `O=C(O)C(c1ccccc1)N1C(=O)/C(=C\c2ccc(-c3cccc(Cl)c3)o2)SC1=S` (stereo not given), the Potency is 75.7 µM (active).

Consider `O=C1Nc2ccc([N+](=O)[O-])cc2C1=Nc1cccc(CO)c1`, for which the Potency was 75.7 µM (active).

As to `ON=C1/C(=N\O)CC2(C/C1=N/O)OCCO2`, the Potency is 30.1 µM (active).

On to `COc1ccc2[nH]c3c(C)c4cc[n+](C)cc4c(C)c3c2c1`, for which the Potency is 9.53 µM (active).

`Cc1cc(/C=C2\SC(=O)N(C)C2=O)c(C)n1-c1cccc(C(=O)O)c1`: the Potency was 30.1 µM (active).

`Cc1oc2c(C)c3oc(=O)c(CC(=O)N[C@@H](CC(C)C)C(=O)N[C@@H](Cc4ccccc4)C(=O)O)c(C)c3cc2c1C`: the Potency is 47.8 µM (active).

Consider `C#Cc1ccc([C@@H]2C=C(C(=O)O)O[C@H](OCCCCO)C2)cc1`, for which the Potency was 84.9 µM (active).

In the case of `Cc1ccc2cc(/C=N/Nc3ccc(C(=O)O)cc3)c(Cl)nc2c1`, the Potency was 30.1 µM (active).

In the case of `COc1ccccc1C(=O)N/C(=C/c1ccco1)C(=O)Nc1ccc(C(=O)O)cc1`, the Potency was 53.6 µM (active).

In the case of `CSc1nnc(SCc2nc3sc(C(=O)O)c(C)c3c(=O)[nH]2)s1`, the Potency is 5.36 µM (active).

With `NC(CSC(c1ccccc1)(c1ccccc1)c1ccc(-c2ccccc2)cc1)C(=O)O` (stereo not given), the Potency was 75.7 µM (active).

For `Cc1ccc(-c2nn(-c3ccccc3)cc2/C=C2\SC(=S)N(CCCCCC(=O)O)C2=O)o1`, the Potency is 75.7 µM (active).

Take `O=C(Nc1ccc(S(=O)(=O)Nc2nccs2)cc1)c1cc(-c2ccncc2)nc2ccccc12`: the Potency was 67.5 µM (active).

As for `COc1ccc(Cl)cc1NC(=O)CCS(=O)(=O)c1ccc(Br)cc1`, the Potency is 16.9 µM (active).

As to `CC1CCN(c2ccc(S(=O)(=O)Nc3cc(C(=O)O)cc(C(=O)O)c3)cc2[N+](=O)[O-])CC1`, the Potency was 60.1 µM (active).

Take `N#C/C(=C\C1=C(N2CCOCC2)C(=C\c2ccccc2)/CC1)C(=O)Nc1ccccc1F`: the Potency is 30.1 µM (active).

On to `CCCN1CCN(C(=O)Cn2ncc3ccccc32)CC1`, for which the Potency is 75.7 µM (active).

As for `O=C1COc2c1ccc(O)c2O`, the Potency was 9.53 µM (active).

As to `O=C(COC(=O)c1ccc(F)cc1F)Nc1ncccn1`, the Potency was 37.9 µM (active).

On to `CC(=O)N(C1=C(Cl)C(=O)c2ccccc2C1=O)c1ccc(C(=O)O)cc1`, for which the Potency was 26.9 µM (active).

As to `O=C(Cc1ccc(S(=O)(=O)N2CCCC2)s1)NC1CCCCCC1`, the Potency is 60.1 µM (active).

In the case of `Cc1c(CC(=O)N2CCN(C(=O)C3COc4ccccc4O3)CC2)c(=O)oc2c(O)c(O)ccc12` (stereo not given), the Potency is 7.57 µM (active).

Consider `C=CC1=C(C(=O)O)N2C(=O)[C@@H](NC(=O)/C(=N/OCC(=O)O)c3csc(N)n3)[C@H]2SC1`, for which the Potency is 3.38 µM (active).

Consider `Cc1nnc(SCC(=O)Nc2ccc(S(=O)(=O)Nc3ccc(Cl)nn3)cc2)s1`, for which the Potency is 53.6 µM (active).

As for `COC(=O)Cc1cc(=O)n(-c2nc3ccccc3s2)[nH]1`, the Potency was 84.9 µM (active).

For the molecule `CCc1nc2cccnc2n1-c1ccc(C(=O)O)cc1`, the Potency was 10.7 µM (active).

Consider `CN1CCN(CCCNC(=O)c2ccc(/C=C3\Oc4ccccc4N(Cc4ccc(Cl)cc4)C3=O)cc2)CC1`, for which the Potency was 19 µM (active).

Consider `Cc1cc(C)cc(C(=O)NC2C(=O)N3C(C(=O)O)=C(CSc4nnc(C)s4)CSC23)c1` (stereo not given), for which the Potency was 26.9 µM (active).

As to `COc1ccc(Cc2nnc(NC(=O)Cc3cccs3)s2)cc1`, the Potency is 19 µM (active).

For the molecule `Cc1ccc(C(=O)O)cc1-c1ccc(/C=C2\SC(=O)N(CC(=O)Nc3ccc4c(c3)OCO4)C2=O)o1`, the Potency was 19 µM (active).

As to `C=C(C)C(=O)O[C@H]1C/C(C)=C\C(=O)/C=C(\C)[C@H](O)[C@@H]2OC(=O)C(=C)[C@@H]21`, the Potency was 75.7 µM (active).

Consider `NC(=O)CSc1nnc(NC(=O)c2ccc(Br)o2)s1`, for which the Potency was 26.9 µM (active).

With `CC1=NN(c2ccc(Cl)c(C(=O)O)c2)C(=O)/C1=C/c1ccc(-c2ccccc2[N+](=O)[O-])o1`, the Potency is 75.7 µM (active).

Values taken from PubChem BioAssay (NCATS).
